High-throughput results as filed in PubChem BioAssay.
CtBP-E1A inh = qHTS Assay for Inhibitors of the CtBP/E1A Interaction; activity change, % (concentration not given with the values); AlphaScreen GST-E1A/His-CtBP binding, 1536-well; stronger effect = lower value; 0.49% of 340,000 active; in the data active = activity change below about -65%; inconclusive = mostly about -30% to -63%; also: % is scaled to controls: 0 for no effect and ±100 for the full control effect
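In 5 uL wells, 23 nL compound meets equimolar GST-E1A and His-CtBP (5X stock 125 nM each) for 2 h, 37 °C. Beads (5X, 50 ug/mL) then 1 h, 37 °C, dark.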
HP1b binding inh = HTS for Inhibitors of HP1-beta Chromodomain Interactions with Methylated Histone Tails; 0.56% of 390,000 active; AID 540317, 2011; AlphaScreen HP1-beta / biotin-H3K9me3 peptide binding; Potency, µM (series often up to 114 µM), without a hit: top-dose activity change, negative = inhibition, hits mostly inhibitors; Chromobox protein homolog 1 (Homo sapiens), P83916; also: potency is read from the fitted curve at half-maximal effect; nearly all actives have a fitted effect of over 70% in size
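Compound inhibition of the preformed complex between 50 nM HP1-beta and 50 nM biotinylated H3K9me3 peptide was read by AlphaScreen. Buffer was PBS pH 7.4 with 0.01% Tween-20. Incubations ran 30 min at room temperature, with 10 ug/mL donor/acceptor beads.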
JMJD2A Tudor = qHTS Assay for Inhibitors of JMJD2A-Tudor Domain; Lysine-specific demethylase 4A (Homo sapiens), O75164; AlphaScreen JMJD2A-Tudor / H3K4me3 peptide binding; Potency, µM (highest dose often 114 µM), inactives show at the highest dose activity change, negative = inhibition, actives largely listed as inhibitors; 4.4% of 390,000 active; also: potency is read from the fitted curve at half-maximal effect; % is scaled to controls: 0 for no effect and ±100 for the full control effect; nearly all actives have a fitted effect of over 50% in size
Six1-Eya2 inh = qHTS Assay for Inhibitors of the Six1/Eya2 Interaction; AID 651725, 2012; activity change, % (test concentration not listed); 0.56% of 360,000 active; AlphaScreen GST-Six1/His-Eya2 binding, biochemical; stronger effect = lower value; Homeobox protein SIX1 (Homo sapiens) + Protein phosphatase EYA2 (Homo sapiens), …; in the data active = activity change below about -65%; inconclusive = mostly about -30% to -63%; also: % is scaled to controls: 0 for no effect and ±100 for the full control effect
Target sequence (O00167 whole entry, looked up): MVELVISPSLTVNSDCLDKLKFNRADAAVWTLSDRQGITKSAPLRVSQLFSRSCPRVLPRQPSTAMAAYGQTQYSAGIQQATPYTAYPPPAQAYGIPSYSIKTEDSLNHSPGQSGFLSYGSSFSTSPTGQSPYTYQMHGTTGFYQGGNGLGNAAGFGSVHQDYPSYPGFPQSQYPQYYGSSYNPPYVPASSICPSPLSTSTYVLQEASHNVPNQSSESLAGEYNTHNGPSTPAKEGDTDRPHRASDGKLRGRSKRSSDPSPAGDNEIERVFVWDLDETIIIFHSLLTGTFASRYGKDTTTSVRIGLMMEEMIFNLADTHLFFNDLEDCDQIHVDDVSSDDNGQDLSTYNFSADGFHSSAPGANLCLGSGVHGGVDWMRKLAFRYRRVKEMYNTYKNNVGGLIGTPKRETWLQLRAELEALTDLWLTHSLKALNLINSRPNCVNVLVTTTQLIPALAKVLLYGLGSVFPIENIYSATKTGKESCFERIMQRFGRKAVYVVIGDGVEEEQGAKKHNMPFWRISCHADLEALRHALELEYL
Target sequence (Q15475 whole entry, looked up): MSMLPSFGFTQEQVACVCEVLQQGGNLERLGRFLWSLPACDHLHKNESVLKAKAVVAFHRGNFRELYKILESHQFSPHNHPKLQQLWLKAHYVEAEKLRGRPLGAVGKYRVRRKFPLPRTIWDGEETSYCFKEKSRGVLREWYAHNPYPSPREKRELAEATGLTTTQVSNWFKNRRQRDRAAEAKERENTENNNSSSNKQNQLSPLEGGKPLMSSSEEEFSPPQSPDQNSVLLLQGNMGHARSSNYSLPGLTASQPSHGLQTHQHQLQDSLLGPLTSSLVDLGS
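Homogeneous AlphaScreen proximity assay pairing GST-Six1 with His-tagged Eya2 (added as 5X mix: 250 nM and 500 nM) in 50 mM Tris pH 8.0, 300 mM NaCl, 1 mM TCEP. Glutathione donor and nickel acceptor beads; 1 h, 37 °C, dark.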
BAZ2B inh = qHTS Assay for Inhibitors of BAZ2B; Bromodomain adjacent to zinc finger domain protein 2B (Homo sapiens), Q9UIF8; AlphaScreen BAZ2B-H3K14Ac peptide displacement; Potency, µM (top dose mostly 114 µM), inactives show at the highest dose activity change, negative = inhibition, usual class: inhibitors; 4.4% of 360,000 active; also: potency is read from the fitted curve at half-maximal effect; % is scaled to controls: 0 for no effect and ±100 for the full control effect; nearly all actives have a fitted effect of over 60% in size
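Protein-peptide AlphaScreen: BAZ2B 50 nM, b-H3K14Ac 50 nM, 1x PBS pH 7.4 + 0.01% Tween-20. Preincubation 30 min RT; cpd 30 min RT (top 110 uM); beads 20 min RT, light-protected.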
G9a block = qHTS Assay for Inhibitors of Histone Lysine Methyltransferase G9a. G9a H3K9 monomethylation, AlphaScreen, 2 h. Potency, µM (doses to about 102 µM), inactives show at the highest dose activity, negative = inhibition, usual class: inhibitors. 8.8% of 350,000 active. AID 504332, 2011; also: potency is read from the fitted curve at half-maximal effect; % is scaled to controls: 0 for no effect and ±100 for the full control effect; nearly all actives have a fitted effect of over 75% in size
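Enzyme 20 nM + cpd, 15 min RT; add b-H3K9 pep 500 nM / SAM 20 uM; 2 h RT; anti-H3K9me1 Ab 0.5 ug/mL + SA donor / anti-rabbit acceptor beads 20 ug/mL each, 10 min; AlphaScreen read.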
* = called active by the depositor; ? = inconclusive; · = no result given; [ ] = another dose, or the depositor's remark. Most compounds without a hit are left out; they make up all but 10% or so of the library. Unless noted, calls follow the shape of the dose curve; as a rule, active = well fitted inhibition curve with a large enough effect; inconclusive = small, poorly fitted or top-dose-only effect; inactive = no such curve, though single readings can be large or run the other way.

SMILES | CtBP-E1A inh | HP1b binding inh | JMJD2A Tudor | Six1-Eya2 inh | BAZ2B inh | G9a block
O=C(Cc1ccccc1)NNC(=S)Nc1ccc(Cl)cc1 | -1 | 7% | -17% | 4 | 6% | ?
Cc1ccc(-c2nc(=S)c3c(n2CC2CCCO2)CC(C)(C)OC3)cc1 (configuration not stated) | 11 | 18% | -3% | 4 | 32% | 17%[12.7 µM]
Cc1ccc(C)n1-c1ccc(C(=O)O)cc1 | · | · | · | · | 13µM* | 8.9µM*
Cc1cc(C(=O)CSc2ccc3c(c2)OCCO3)c(C)n1C1CC1 | -12 | -15% | -26% | -16 | 79µM* | ?
CC1=C([N+](=O)[O-])C(c2ccc(Cl)cc2)NC(=O)N1C (configuration not stated) | 6 | -13% | 20µM* | 1 | 3% | ·
COC(=O)c1cccc(Nc2c(-c3cc(Br)ccc3O)nc3nc[nH]n23)c1 | · | 10% | ? | · | -29% | 17%[59 µM]
CCOc1ccc(-n2c(Cc3cc(=O)[nH]c(=O)[nH]3)nnc2SCC(N)=O)cc1 | 5 | 27% | 0% | 2 | ? | 45µM*
Cc1nc(Cl)cc(N/N=C/c2ccc(O)cc2)n1 | · | 28% | -11% | -3 | 0% | 12%
OCCNc1nc(Nc2ccccc2)nc2ccccc12 | -5 | 18% | -31% | 7 | 4% | ?
CCN(CC)CCNc1ncnc2c1sc1nc(N3CCOCC3)c3c(c12)CCCC3 | 2 | -16% | ? | -3 | -32% | 35µM*
CCn1c(SCC(=O)N2c3ccccc3Sc3ccccc32)nnc1-c1ccco1 | 0 | -7% | ? | -17 | ? | 6.3µM*
CCCCN(C(=O)CCCSc1nc2ccccc2[nH]1)c1c(N)n(Cc2ccccc2)c(=O)[nH]c1=O | 18 | 16% | -2% | 3 | -9% | 10µM*
CCOc1ccc(NC(=O)CSc2ccc3nnc(-c4cccnc4)n3n2)cc1 | -3 | 34% | -17% | -18 | -15% | 43%
CCOc1ccc(CC(=O)NCc2ccc3c(c2)CCN3C(C)=O)cc1OCC | · | 23% | -6% | · | -10% | 1%[59 µM]
Fc1ccc2[nH]c(-c3cccs3)cc2c1 | · | 12% | -10% | · | -5% | 5%[59 µM]
COc1ccc(C2/C=C\CN(CC(C)C)C(C)C(=O)N2Cc2ccc(F)cc2)cc1 (configuration not stated) | · | 44% | -8% | · | · | ·
O=C(Nc1ccc(Br)cc1)C1CCN(S(=O)(=O)c2cccc3nsnc23)CC1 | · | 21% | -14% | · | · | -3%[59 µM]
CN(CC(=O)Nc1ccc(Cl)c(C(F)(F)F)c1)C(=O)c1cc(-c2ccncc2)nc2ccccc12 | -1 | -2% | ? | -3 | -24% | 17%[2.33 µM]
CN1CCc2c(sc3c2C(=O)NC(c2cccs2)N3)C1 (configuration not stated) | 7 | -18% | ? | -5 | -20% | ?
O=C(Cn1ccn(-c2cccc(Cl)c2)c(=O)c1=O)NCCc1ccccc1 | · | 22% | -8% | · | 0% | ?
COc1ccc(/C(O)=C/C(=O)C(=O)NNC(=O)C(O)(c2ccccc2)c2ccccc2)cc1 | 7 | 19% | 79µM* | -20 | -37% | -18%
CC(=O)c1cccc(OCC(O)CNCCOc2ccc(C)cc2)c1 (configuration not stated) | -12 | -5% | 4µM* | 0 | 50µM* | 40µM*
O=C1CSC(=S)N1/N=C/c1ccc(Cl)c([N+](=O)[O-])c1 | · | · | · | · | 35µM* | ·
Nc1ccc(Br)c2cccnc12 | 22 | 17% | -29% | 9 | -33% | 32µM*
CC1=C(C(=O)Nc2ccccc2)C(c2ccccc2Cl)n2ncc(C(=O)Nc3cccc(C)c3)c2N1 (configuration not stated) | · | 1% | -23% | · | 11%[57.1 µM] | 0%[59 µM]
COc1ccc(Cl)cc1NC(=O)C(C)NC(c1ccccc1)c1ccccc1 (configuration not stated) | 5 | 29% | -1% | 11 | -2% | 79µM*
